Experimental data: PubChem BioAssay (NCI)
About 83,000 compounds went through this panel and 20% of them were active in at least one assay; those are over-represented in the sample as a whole.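 Percent growth is the endpoint: 0 to 100 indicates growth inhibition (40 means 60% inhibition), 0 means no net growth, and negative values indicate cell death.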 Calls of active or inactive are those of the source. Rule for the calls: active = growth percent below 10; inactive = the rest.

How the values were obtained:
Test in all cases: NCI-60 one-dose screen, 48 h (100 = growth as untreated, 0 = no growth, -100 = all killed)
Settings in all cases: 10 µM unless noted
EKVX NSCLC = system: EKVX NSCLC
SN12C renal = system: SN12C renal
UO-31 renal = system: UO-31 renal
TK-10 renal = system: TK-10 renal
ACHN renal = system: ACHN renal
CAKI-1 renal = system: CAKI-1 renal
A498 renal = system: A498 renal
CCRF-CEM leukemia = system: CCRF-CEM leukemia
MOLT-4 leukemia = system: MOLT-4 leukemia

Measured: growth

COc1ccc2c(c1)cn1c3ccc(O)cc3nc(N)c21
inactive: EKVX NSCLC 41% | SN12C renal 34.6% | UO-31 renal 15.6% | TK-10 renal 25.2% | ACHN renal 27.4% | CAKI-1 renal 26.9% | A498 renal 38.6% | CCRF-CEM leukemia 23% | MOLT-4 leukemia 18.5%

O=C(Nc1cnn2ccc(N3CCC[C@@H]3c3cc(F)ccc3F)nc12)N1CC[C@H](O)C1
inactive: EKVX NSCLC 99.5% | SN12C renal 81.1% | UO-31 renal 82.8% | TK-10 renal 99.8% | ACHN renal 103% | CAKI-1 renal 88.3% | CCRF-CEM leukemia 95.5% | MOLT-4 leukemia 96.8%
active: A498 renal 2.72%

C=CC(=O)Nc1cc(Nc2nccc(-c3cn(C)c4ccccc34)n2)c(OC)cc1N(C)CCN(C)C
active: EKVX NSCLC -46.2% | SN12C renal -59.3% | UO-31 renal -83.2% | TK-10 renal -17.1% | ACHN renal -95.4% | CAKI-1 renal -86.4% | A498 renal -58.3% | CCRF-CEM leukemia -17.1% | MOLT-4 leukemia -52.7%

N#CCNC(=O)c1ccc(-c2ccnc(Nc3ccc(N4CCOCC4)cc3)n2)cc1
active: UO-31 renal -60.4% | TK-10 renal -8.51% | ACHN renal 6.04% | CAKI-1 renal -5.7% | A498 renal -31.8% | MOLT-4 leukemia 7.11%
inactive: EKVX NSCLC 43.9% | SN12C renal 31.5% | CCRF-CEM leukemia 15.7%

O=C(c1c(F)ccc(NS(=O)(=O)N2CC[C@@H](F)C2)c1F)c1c[nH]c2ncc(-c3cnc(C4CC4)nc3)cc12
inactive: EKVX NSCLC 58.5% | SN12C renal 48% | UO-31 renal 25.9% | TK-10 renal 41.7% | ACHN renal 34.5% | CAKI-1 renal 16.7% | A498 renal 62.7% | CCRF-CEM leukemia 47.6% | MOLT-4 leukemia 16.3%

COCCOc1cnc2ccn([C@H](C)c3nnc4c(F)cc(-c5cnn(C)c5)cn34)c(=O)c2c1
inactive: EKVX NSCLC 96% | SN12C renal 86.3% | UO-31 renal 60% | TK-10 renal 105% | ACHN renal 80.3% | CAKI-1 renal 65.2% | A498 renal 35.9% | CCRF-CEM leukemia 70.6% | MOLT-4 leukemia 78.7%

Cc1cn(-c2cc(NC(=O)c3ccc(C)c(Nc4nccc(-c5cccnc5)n4)c3)cc(C(F)(F)F)c2)cn1
inactive: EKVX NSCLC 69.6% | SN12C renal 66.9% | TK-10 renal 75.1% | ACHN renal 55.8% | CAKI-1 renal 50.6% | A498 renal 82.2% | CCRF-CEM leukemia 36.2% | MOLT-4 leukemia 42.9%
active: UO-31 renal -3.45%

CNC(=O)c1cnc(C)nc1-c1cc(C(C)(C)C)c(O)c(C(C)(C)C)c1
inactive: EKVX NSCLC 92.6% | SN12C renal 100% | UO-31 renal 94.6% | TK-10 renal 101% | ACHN renal 101% | CAKI-1 renal 96.8% | A498 renal 112% | CCRF-CEM leukemia 106% | MOLT-4 leukemia 95.7%

COc1ccc(Cc2cc(-c3ccccc3C)n[nH]c2=O)cc1
active: CCRF-CEM leukemia -41.2%
inactive: EKVX NSCLC 108% | SN12C renal 92.3% | UO-31 renal 76.8% | TK-10 renal 116% | ACHN renal 104% | CAKI-1 renal 109% | A498 renal 87.2% | MOLT-4 leukemia 96.9%

Cn1cc(-c2[nH]c3cc(NC(=O)[C@H](N)C4CCCCC4)cc4c3c2C=NNC4=O)cn1
active: SN12C renal -11.5% | UO-31 renal -13.6% | ACHN renal 4.51% | CAKI-1 renal 9.72% | A498 renal -43.7% | CCRF-CEM leukemia -29.4% | MOLT-4 leukemia -36.8%
inactive: EKVX NSCLC 33.1% | TK-10 renal 17.1%

CCN(CC)CCN1C(=O)c2cccc3c(-c4ccc5c(c4)ncn5C4CCCCC4)ccc(c23)C1=O
inactive: EKVX NSCLC 15.6% | SN12C renal 23.8% | TK-10 renal 32.1% | ACHN renal 10% | CAKI-1 renal 19.7% | CCRF-CEM leukemia 11.4%
active: UO-31 renal -23.7% | A498 renal -11.6% | MOLT-4 leukemia -9.62%

C/C(=C(/c1ccc(Cl)cc1)c1ccc(OCCN2CCCCC2)cc1)c1ccccc1
inactive: EKVX NSCLC 70.7% | SN12C renal 77% | UO-31 renal 59.7% | TK-10 renal 94.1% | ACHN renal 103% | CAKI-1 renal 89.4% | A498 renal 80.3% | CCRF-CEM leukemia 60.6% | MOLT-4 leukemia 83.4%

Cc1ccc(F)c(NC(=O)Nc2ccc(-c3cccc4[nH]nc(N)c34)cc2)c1
inactive: EKVX NSCLC 21.9% | SN12C renal 24.9% | UO-31 renal 17.6% | ACHN renal 15.4% | CAKI-1 renal 31.8% | A498 renal 30.1% | CCRF-CEM leukemia 11.4% | MOLT-4 leukemia 15.5%
active: TK-10 renal 2.19%

C#Cc1cccc(Nc2ncnc3cc4c(cc23)OCCOCCOCCO4)c1
active: TK-10 renal 7.84%
inactive: EKVX NSCLC 42.5% | SN12C renal 42% | UO-31 renal 27.2% | ACHN renal 16.3% | CAKI-1 renal 28.4% | A498 renal 24.1% | CCRF-CEM leukemia 73.3% | MOLT-4 leukemia 53.3%

Cn1cc(-c2ncnc3ccc(-c4cnc(Cl)c(NS(C)(=O)=O)c4)cc23)c2ccccc21
inactive: EKVX NSCLC 11.7% | SN12C renal 21.7% | ACHN renal 13.3% | CAKI-1 renal 10.6% | CCRF-CEM leukemia 23.9%
active: UO-31 renal -5.34% | TK-10 renal -1.34% | A498 renal -42.7% | MOLT-4 leukemia 7.73%

CN1CC[C@@H](c2c(O)cc(O)c3c(=O)cc(-c4ccccc4Cl)oc23)[C@@H]1CO
active: EKVX NSCLC 0.493% | UO-31 renal -5.4% | TK-10 renal 5.71% | ACHN renal 4.44% | CAKI-1 renal 5.86% | A498 renal -60.4% | MOLT-4 leukemia 1.59%
inactive: SN12C renal 12.4% | CCRF-CEM leukemia 13.4%

Cc1cn(-c2cc(NC(=O)c3ccc(C)c(Nc4nccc(-c5cnccn5)n4)c3)cc(C(F)(F)F)c2)cn1
inactive: EKVX NSCLC 107% | SN12C renal 56.5% | UO-31 renal 62.9% | TK-10 renal 102% | ACHN renal 83.7% | CAKI-1 renal 97.6% | A498 renal 106% | CCRF-CEM leukemia 60.5% | MOLT-4 leukemia 52.6%

O=C(Nc1ccc(-c2ccnc(Nc3ccc(N4CCOCC4)cc3)n2)cc1)[C@@H]1CCCN1
inactive: EKVX NSCLC 71.7% | SN12C renal 45.6% | UO-31 renal 26.5% | TK-10 renal 71.6% | ACHN renal 44.1% | CAKI-1 renal 29.9% | A498 renal 26.2% | CCRF-CEM leukemia 28.1% | MOLT-4 leukemia 21.7%

COC(=O)[C@H](C)NC(=O)[C@@H](OC)[C@@H]1Cc2cc3cc(OC4CC(OC5CC(O)C(O)C(C)O5)C(O)C(C)O4)c(C)c(O)c3c(O)c2C(=O)[C@H]1OC1CC(OC2CC(OC3CC(C)(O)C(O)C(C)O3)C(O)C(C)O2)C(O)C(C)O1 (some centres not stated)
active: UO-31 renal 5.72% | ACHN renal -1.98% | A498 renal -66.5% | MOLT-4 leukemia 0.969%
inactive: EKVX NSCLC 21.9% | SN12C renal 11.5% | TK-10 renal 13.1% | CAKI-1 renal 27.5% | CCRF-CEM leukemia 14.5%

CCCCCCCC12Cc3ccccc3C1=Nc1c(c3ccccc3n1C)C2=O (configuration not stated)
inactive: EKVX NSCLC 98.8% | SN12C renal 92.1% | UO-31 renal 57.5% | TK-10 renal 102% | ACHN renal 93.3% | CAKI-1 renal 79.7% | A498 renal 86.4% | CCRF-CEM leukemia 83.6% | MOLT-4 leukemia 78.3%

CC(=O)C1=C(C)NC(SCc2nnc(-c3ccc(C)cc3)o2)=NC1c1ccc(F)cc1 (configuration not stated)
inactive: EKVX NSCLC 107% | SN12C renal 93.1% | UO-31 renal 83.6% | TK-10 renal 85.6% | ACHN renal 92% | CAKI-1 renal 88% | A498 renal 109% | CCRF-CEM leukemia 88.1% | MOLT-4 leukemia 94.1%

CS(=O)(=O)N1CCN(Cc2cc3nc(-c4cccc5[nH]ncc45)nc(N4CCOCC4)c3s2)CC1
active: UO-31 renal -14.7% | TK-10 renal 0.78% | ACHN renal 6.84% | CAKI-1 renal 7.35% | A498 renal -47.6%
inactive: EKVX NSCLC 19.9% | SN12C renal 17.2% | CCRF-CEM leukemia 36.3% | MOLT-4 leukemia 12.3%

O=C1C=CC2(NN=C(c3ccccc3)N2c2ccccc2)c2cccc(O)c21 (configuration not stated)
inactive: EKVX NSCLC 57.9% | UO-31 renal 22.1% | TK-10 renal 91.6% | ACHN renal 55.2% | CAKI-1 renal 81.7% | A498 renal 103% | CCRF-CEM leukemia 76.5% | MOLT-4 leukemia 71.7%
active: SN12C renal 7.23%

CO[C@H](C(=O)N[C@@H](CCCCNC(=O)OCc1ccccc1)C(=O)OC(C)(C)C)[C@@H]1Cc2cc3cc(OC4CC(OC5CC(O)C(O)C(C)O5)C(O)C(C)O4)c(C)c(O)c3c(O)c2C(=O)[C@H]1OC1CC(OC2CC(OC3CC(C)(O)C(O)C(C)O3)C(O)C(C)O2)C(O)C(C)O1 (some centres not stated)
active: EKVX NSCLC -25.1% | SN12C renal -7.42% | TK-10 renal -9.57% | ACHN renal -2.61% | A498 renal -89.9% | CCRF-CEM leukemia 3.09% | MOLT-4 leukemia -12.6%
inactive: UO-31 renal 10.5% | CAKI-1 renal 22.6%

O=C(O)C1(Cc2cccc(Nc3nccs3)n2)CCC(Oc2cccc(Cl)c2F)CC1 (configuration not stated)
inactive: EKVX NSCLC 90.9% | SN12C renal 73.4% | UO-31 renal 73.5% | TK-10 renal 63.8% | ACHN renal 68.4% | CAKI-1 renal 66.9% | A498 renal 72% | CCRF-CEM leukemia 62.6% | MOLT-4 leukemia 67.4%

CNC(=O)c1c(C)oc2cc(Oc3ncnc4cc(OC)c(OC)cc34)ccc12
inactive: EKVX NSCLC 113% | SN12C renal 107% | UO-31 renal 66% | TK-10 renal 98.9% | ACHN renal 104% | CAKI-1 renal 82.2% | A498 renal 19.5% | CCRF-CEM leukemia 86.2% | MOLT-4 leukemia 85.6%

Cn1c(Nc2ccc(C(F)(F)F)cc2)nc2cc(Oc3ccnc(-c4ncc(C(F)(F)F)[nH]4)c3)ccc21
inactive: EKVX NSCLC 57.9% | SN12C renal 59.8% | UO-31 renal 28.8% | TK-10 renal 95% | ACHN renal 42.2% | CAKI-1 renal 34.7% | A498 renal 23.7% | CCRF-CEM leukemia 36.6% | MOLT-4 leukemia 25.7%

C=CCn1c(=O)c2cnc(Nc3ccc(N4CCN(C)CC4)cc3)nc2n1-c1cccc(C(C)(C)O)n1
inactive: EKVX NSCLC 22.5% | SN12C renal 28.4% | UO-31 renal 10.5% | TK-10 renal 13.8% | ACHN renal 25.4% | CAKI-1 renal 23.3%
active: A498 renal -26% | CCRF-CEM leukemia 8% | MOLT-4 leukemia 3.84%
